Consider 17 compounds from PubChem BioAssay.

The source made the active and inactive calls. Unless noted, no rule for the calls is given here.

For experiment [1], the system named is XIP peptide (Xip251-270) binding. The experiment in a line: XIP fragment 251-270 binding compounds – biochemical, small-molecule microarray, fluorescence 635/667 nm, 0.1 µg/mL protein, primary screen (AID 1182). To be noted: fluorescent protein binding, 635 nm, higher = more signal, called active from +8 up or from −8 down.
The next experiment deals with XIP peptide (Xip251-270). The experiment in a line: compounds binding XIP fragment 251-270 – biochemical, small-molecule microarray, fluorescence 635/667 nm, 0.5 µg/mL protein, primary screen (AID 1183). The note with it: fluorescence 635 nm, higher = more signal.
Experiment [2] can be described thus: blood-stage malaria parasite viability loss – strain 3D7, DAPI fluorescence, 100 nL, primary screen (AID 1184).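 Also: parasites grown inside human red blood cells in medium with human serum.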 The note with it: P. falciparum 3D7 growth, 3 d, higher = more signal.
The target of experiment [3] is Homeobox protein Hox-A13 (Mus musculus) (UniProt Q62424). Kind of experiment: disruptors of Hoxa13 oligonucleotide interaction – biochemical, fluorescence polarization, labeled oligonucleotide, primary screen (AID 1185). To be noted: Hoxa13:DNA binding, 15 min, higher = more signal, called active from +8 up or from −8 down. For orientation: Polarisation of emitted light reports the rotation of a fluorescent probe.
Homeobox protein Hox-A13 (Mus musculus), sequence (Q62424 whole entry, looked up): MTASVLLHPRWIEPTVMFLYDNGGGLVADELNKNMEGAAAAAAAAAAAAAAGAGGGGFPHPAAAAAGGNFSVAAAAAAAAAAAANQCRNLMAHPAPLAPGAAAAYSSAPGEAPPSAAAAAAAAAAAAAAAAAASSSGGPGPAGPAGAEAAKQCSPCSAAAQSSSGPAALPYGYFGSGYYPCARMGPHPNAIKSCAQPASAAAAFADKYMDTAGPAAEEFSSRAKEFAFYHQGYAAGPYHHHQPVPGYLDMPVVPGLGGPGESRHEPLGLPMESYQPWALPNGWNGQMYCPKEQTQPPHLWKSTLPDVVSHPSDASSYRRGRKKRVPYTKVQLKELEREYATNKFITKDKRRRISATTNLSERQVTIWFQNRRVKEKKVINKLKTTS

Experiment [4] can be described thus: blockers of DNA damage checkpoint Chk1 activation – imaging, HeLa, hydroxyurea, phospho-Chk1 antibody, percent positive cells, primary screen (AID 1186). To be noted: hydroxyurea-induced phospho-Chk1 immunofluorescence imaging, higher = more signal.
A short description of experiment [5]: blockers of DNA damage checkpoint Chk1 activation – imaging, HeLa, hydroxyurea, phospho-Chk1 nuclear intensity, primary screen (AID 1187). To be noted: hydroxyurea-induced phospho-Chk1 immunofluorescence imaging, higher = more signal.

With `COCCOC(=O)N1C(=O)[C@@]2(c3cc(C#Cc4ccc(OC)cc4)ccc31)[C@H](C(=O)Nc1nc3ccccc3s1)[C@H]1C(=O)O[C@H](c3ccccc3)[C@H](c3ccccc3)N1[C@@H]2c1ccccc1OCCO`, the composite z-score is 0.71 (inactive) in experiment [1] and 0.594 with XIP peptide (Xip251-270). The z-score was -1.96 in experiment [2], 3.56 (inactive) in experiment [3], -0.338 (inactive) in experiment [4] and -0.538 (inactive) in experiment [5].
As for `C=CCC(OC(C)=O)[C@@H]1[C@@H](N(Cc2cccc3ccccc23)C(=O)c2ccc(-c3ccccc3)cc2)c2cc(OCCCO)ccc2N1C(=O)c1ccc2ccccc2n1` (some centres not stated), the composite z-score in experiment [1] is -0.268 (inactive); in the experiment on XIP peptide (Xip251-270) it was 0.0494. Also, the z-score in experiment [2] is -0.198; in experiment [3], -1.17 (inactive); in experiment [4] it was 0.116 (inactive); in experiment [5], -0.14 (inactive).
With `CC=CC(O)C1C=CC2C(=O)N(C)C(=O)C2N1NC(=O)OC(C)(C)C` (configuration not stated), the composite z-score in experiment [1] was -0.3 (inactive); in the experiment with XIP peptide (Xip251-270) it was 0.335. For the same compound, the z-score in experiment [2] was 0.675; in experiment [3] it was -1.46 (inactive); in experiment [4], 0.698 (inactive); in experiment [5], -0.0345 (inactive).
As to `CC(C)=CCN(C(=O)C#Cc1ccccc1)[C@H](CO)c1ccccc1`, the composite z-score in experiment [1] is -0.415 (inactive); with XIP peptide (Xip251-270), -0.0445. In addition, the z-score in experiment [2] was -1.83; in experiment [3], -7.52 (inactive); in experiment [4], -0.956 (inactive); in experiment [5], -0.6 (inactive).
Turning to `CC(C)N1CC=CC23O[C@@H]4C=CCCOC(=O)C4[C@H]2C(=O)N(CCCCCO)[C@@H]3C1=O` (some centres not stated), the composite z-score was 0.192 (inactive) in experiment [1] and -0.386 in the experiment on XIP peptide (Xip251-270). The z-score was 0.263 in experiment [2], -3.86 (inactive) in experiment [3], -0.389 (inactive) in experiment [4] and 0.0936 (inactive) in experiment [5].
For the compound `COCCCNC(=O)[C@@]1(Sc2ccc(C)cc2)CC(=O)N(C2CCCCC2)[C@@H]1c1ccc(CO)cc1I`, the values for the composite z-score (in experiment [1]; with XIP peptide (Xip251-270)) were -0.159 (inactive) and 0.736, respectively. For the same compound, the z-score was -1.39 in experiment [2], -5.66 (inactive) in experiment [3], 0.46 (inactive) in experiment [4] and 0.268 (inactive) in experiment [5].
For `COc1ccccc1CN1C(=O)c2ccccc2[C@](Cc2ccccc2I)(C(=O)NCCCN(C)C)[C@@H]1c1ccc(CO)cc1`, the composite z-score in experiment [1] is 0.287 (inactive); in the experiment with XIP peptide (Xip251-270) it was 0.808. For the same compound, the z-score was -2.36 in experiment [2], 1.61 (inactive) in experiment [3], -0.215 (inactive) in experiment [4] and -0.184 (inactive) in experiment [5].
Turning to `COC(=O)C(CC#Cc1ccc2c(c1)[C@]1(C(=O)N2)[C@H](c2ccc(O)cc2)N2[C@H](c3ccccc3)[C@H](c3ccccc3)OC(=O)[C@H]2[C@@H]1C(=O)N1CCc2cc(OC)c(OC)cc2C1)C(=O)OC`, the composite z-score in experiment [1] was 1.78 (inactive); in the experiment with XIP peptide (Xip251-270) it was 0.779. Further, the z-score in experiment [2] was -2.02; in experiment [3], -2.32 (inactive); in experiment [4], 0.323 (inactive); in experiment [5] it was 0.0329 (inactive).
For the compound `C=CCOC(=O)[C@@H]1[C@H]2C(=O)O[C@H](c3ccccc3)[C@H](c3ccccc3)N2[C@H](c2ccc(OCCOC(=O)[C@H]3C[C@H]4C(=O)NCC(=O)N4[C@H]3c3ccc(O)cc3)cc2)[C@@]12C(=O)Nc1ccc(I)cc12`, the composite z-score in experiment [1] is 1.34 (inactive); in the experiment on XIP peptide (Xip251-270) it was 0.868. The z-score was -1.69 in experiment [2], 1.52 (inactive) in experiment [3], -0.804 (inactive) in experiment [4] and -0.762 (inactive) in experiment [5].
`O=C1OCCC=C[C@H]2OC34C=CCN(CCN5CCOCC5)C(=O)[C@H]3N(CCCO)C(=O)[C@@H]4C12` (some centres not stated): the composite z-score in experiment [1] was 0.186 (inactive); in the experiment on XIP peptide (Xip251-270), 0.0388. Moreover, the z-score was -1.72 in experiment [2], -3.86 (inactive) in experiment [3], -0.46 (inactive) in experiment [4] and -0.374 (inactive) in experiment [5].
As for `CC(=O)n1cc(C(O)C2C=CC3C(=O)N(c4ccccc4)C(=O)C3N2Nc2ccccc2F)c2ccccc21` (configuration not stated), the values for the composite z-score (in experiment [1]; with XIP peptide (Xip251-270)) were 0.0433 (inactive) and 0.752, respectively. The z-score in experiment [2] was -0.153; in experiment [3] it was -4.01 (inactive); in experiment [4], -0.0566 (inactive); in experiment [5], 0.153 (inactive).
For the compound `CC(C)(C)OC(=O)CC[C@]1(C(=O)N2CCOCC2)N=C(c2ccc(OCCCO)cc2)O[C@H]1c1ccccc1CN=[N+]=[N-]`, the composite z-score in experiment [1] was 0.518 (inactive); in the experiment with XIP peptide (Xip251-270), 0.792. Besides, the z-score in experiment [2] was -1.79; in experiment [3] it was -6.05 (inactive); in experiment [4], -0.0845 (inactive); in experiment [5], -0.314 (inactive).
Regarding `C[N+](C)(C)CCCCCCNC(=O)[C@@H]1C[C@@H]2C(=O)N[C@@H](Cc3ccccc3)C(=O)N2[C@@H]1c1ccc(O)cc1`, the composite z-score in experiment [1] is 1.13 (inactive); with XIP peptide (Xip251-270), 0.841. In addition, the z-score in experiment [2] was -0.324; in experiment [3], -2.44 (inactive); in experiment [4], 0.459 (inactive); in experiment [5] it was 0.496 (inactive).
With `C=CC[C@]1(C(=O)N(C)C)COC(c2ccc(OCCCO)cc2)=N1`, the values for the composite z-score (in experiment [1]; in the experiment on XIP peptide (Xip251-270)) were 0.113 (inactive) and 0.907, respectively. The z-score in experiment [2] is -1.7; in experiment [3], -2.35 (inactive); in experiment [4], -0.491 (inactive); in experiment [5], -0.146 (inactive).
In the case of `CCCCC(=C=CC[C@@H](O)c1ccc(OCCO)cc1)C[C@@H](O)c1ccccn1`, the composite z-score in experiment [1] was 0.0856 (inactive); in the experiment on XIP peptide (Xip251-270) it was -0.24. Further, the z-score in experiment [2] was -0.979; in experiment [3] it was -5.87 (inactive); in experiment [4], 0.784 (inactive); in experiment [5], 0.744 (inactive).
As to `CN1C(=O)[C@]2(CCC(=O)OC(C)(C)C)N=C(c3ccc(OCCCO)cc3)O[C@@H]2c2ccccc21`, the results for the composite z-score (in experiment [1]; in the experiment with XIP peptide (Xip251-270)) were 0.0974 (inactive) and 0.654, respectively. Besides, the z-score is -1.56 in experiment [2], -5.26 (inactive) in experiment [3], -0.0356 (inactive) in experiment [4] and 0.25 (inactive) in experiment [5].
Take `NC(=O)[C@@]1(CCS(=O)(=O)c2ccccc2)COC(c2ccc(OCCCO)cc2)=N1`: the composite z-score in experiment [1] is -0.377 (inactive); in the experiment on XIP peptide (Xip251-270), -0.395. Besides, the z-score in experiment [2] is 0.605; in experiment [3], -4.75 (inactive); in experiment [4] it was -0.511 (inactive); in experiment [5], -1.12 (inactive).
